Several values for one entry are separate records, joined by “and”; a condition that tells them apart may be missing. Equal values may be shown once. Results filed as inconclusive are left out. A call without a number means that no potency is given here. Activity calls are given as the source filed them. Calls come from the whole dose curve; as a rule, active = well fitted cell-killing curve with a large enough effect in the repeat runs; inconclusive = weak or mixed curves; inactive = flat fitted curve, though single readings scatter.
Potency is the fitted concentration of half-maximal effect.

The nature of the test: qHTS assay to identify small molecule antagonists of the estrogen receptor beta (ER-beta) signaling pathway - cell viability counter screen (AID 1259382). Note: nearly all actives have a fitted effect of over 55% in size. Conditions: ER-beta-UAS-bla HEK293T viability, CellTiter-Glo luminescence, 16 h; series mostly up to 92.4 µM. The source says:
U.S. Tox21 Program National Center for Advancing Translational Sciences [NCATS] NIH Chemical Genomics Center [NCGC] U.S. Environmental Protection Agency [EPA] National Institutes of Environmental Health Sciences [NIEHS] National Toxicology Program [NTP] U.S. Food and Drug Administration [FDA] Tox21 Assay Overview: Estrogen receptor (ER), a nuclear hormone receptor, plays an important role in development, metabolic homeostasis and reproduction. Two subtypes of ER, ER-alpha and ER-beta, have similar expression patterns with some uniqueness in both types. Endocrine disrupting chemicals (EDCs) and their interactions with steroid hormone receptors like ER causes disruption of normal endocrine function. To identify the compounds that inhibit ER signaling, an ER-beta-UAS-bla GripTite cell line (Life Technologies, Madison, WI, USA) containing a beta-lactamase reporter gene under the control of an UAS response element was used to screen Tox21 10K compound library. The cytotoxicity of the Tox21 compound library against the ER-beta-bla cell line was tested in parallel by measuring the cell viability using CellTiter-Glo assay in the same wells.
Tox21 Assay Protocol Summary: ER-beta-UAS-bla HEK293T cells were dispensed at 2,000 cells/4 uL of assay medium containing 2% charcoal stripped FBS per well into black wall/clear-bottom 1536-well plates using a Multidrop Combi (ThermoFisher Scientific, Waltham, MA) dispenser. After the assay plates were incubated at a 37C and 5% CO2 for 6 hr, 23 nL of compounds dissolved in DMSO, positive controls or DMSO only was transferred to the assay plate by a Pintool station (Kalypsys, San Diego, CA), followed by addition of 1 uL (1nM as final concentration) of 17-beta-estradiol (E2) in assay medium using a Flying Reagent Dispenser (FRD, Aurora Discovery, San Diego, CA). The plates were incubated at 37C and 5% CO2 for 16 hr. Then 1 uL of LiveBLAzer B/G FRET substrate was added using a Flying Reagent Dispenser, the plates were incubated at room temperature for 2 hours, and fluorescence intensity was measured by an Envision plate reader (PerkinElmer, Shelton, CT). For cell viability readout that measures cytotoxicity, 4 uL/well of CellTiter-Glo reagent was added into the assay plates using a FRD. After 30 min incubation at room temperature, the luminescence intensity in the plates was measured using a ViewLux (PerkinElmer) plate reader.
For orientation: qHTS replaces the single test concentration by a dilution series.
Turning to `CN1CSC(=S)N(C)C1`, the Potency was 9.64 µM (active) and 8.61 µM (active).

For the compound `c1ccc2c(c1)Sc1ccccc1N2CC1CN2CCC1CC2` (centres undefined), the Potency is 21.1 µM (active).

`CCOC(=O)C(O)(c1ccc(Cl)cc1)c1ccc(Cl)cc1`: the Potency result is “inactive”.

On to `CCN(CC)C(=O)Cl`, for which the Potency result was “inactive”.

`ClC(Cl)=C(c1ccc(Cl)cc1)c1ccccc1Cl`: the Potency entry is “inactive”.

Consider `CO/C=C(/C(=O)OC)c1ccccc1Oc1cc(Oc2ccccc2C#N)ncn1`, for which the Potency is 54 µM (active).

Consider `N#Cc1cc([N+](=O)[O-])ccc1N`, for which the Potency result is “inactive”.

Turning to `OC(Cc1ccccc1Cl)(Cn1[nH]cnc1=S)C1(Cl)CC1` (centres undefined), the Potency result is “inactive”.

As to `CC(c1ccccc1)(c1ccc(O)cc1)c1ccc(O)cc1`, the Potency was 61.1 µM (active).

Regarding `Cc1ccc2nc3sc(=O)sc3nc2c1`, the activity change, negative = cytotoxicity was -3.52% [at 19 µM] (inactive).

With `Cc1cc(C(C)(C)c2ccc(O)c(C)c2)ccc1O`, the Potency result was “inactive”.

On to `O=[N+]([O-])c1c(Cl)c(Cl)cc(Cl)c1Cl`, for which the Potency result was “inactive”.

On to `C[C@]12CC[C@@H](O)C[C@@H]1CC[C@@H]1[C@@H]2CC[C@]2(C)C(=O)CC[C@@H]12`, for which the Potency was 43.3 µM (active).

In the case of `Cc1cc(C)c(C(=O)P(=O)(c2ccccc2)c2ccccc2)c(C)c1`, the Potency was 61.1 µM (active).

Consider `Clc1ccccc1-c1ccccc1Cl`, for which the Potency entry is “inactive”.

For the compound `O=C(c1ccccc1)C(Cl)Cl`, the Potency result is “inactive”.

With `COc1ccc(C(c2ccc(OC)cc2)C(Cl)(Cl)Cl)cc1`, the Potency result was “inactive”.

In the case of `Cc1nnc2n1-c1sc(CCc3ccc(CC(C)C)cc3)cc1C(c1ccccc1Cl)=NC2C` (centres undefined), the Potency was 33.5 µM (active).

On to `CNC(=O)Oc1cc(C)c(SC)c(C)c1`, for which the Potency entry was “inactive”.

The values are drawn from PubChem BioAssay (Tox21).
